Assay [1] can be described thus: resazurin metabolic signal in HepG2 cells – cell-based, resazurin fluorescence, 24 h, PK04 Diversity Set, profiling panel (AID 1172). Note: test concentration not given here. Conditions: HepG2 viability, higher = more signal.
Assay [2] is described as follows: budding yeast growth changes without added modifier – OD600, strain BY4716, 24 h, basal condition, primary screen (AID 1173). Conditions: S. cerevisiae BY4716 growth, OD600, 24 h; higher = more signal, called active from +8 up or from −8 down.
Assay [3] can be described thus: viability profiling in MM1S myeloma cells – cell-based, resazurin fluorescence, basal, 24 h, PK04 Diversity Set, profiling panel (AID 1174).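 Note: MM1S multiple myeloma cell line; test concentration not given here.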 Conditions: higher = more signal, called active from +8 up or from −8 down.
The target of assay [4] is Dihydroorotate dehydrogenase (quinone), mitochondrial (Plasmodium falciparum (isolate 3D7)) (UniProt Q08210). The assay can be described thus: inhibition of P. falciparum DHODH – biochemical, C-terminal His tag, absorbance 600 nm, primary screen (AID 1175).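 Note: recombinant parasite enzyme with a five histidine tag at its C terminus; test concentration not given here.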 The note with it: PfDHODH enzyme, DCIP absorbance 600 nm; higher = more signal, called active from +8 up or from −8 down.
Chain of Dihydroorotate dehydrogenase (quinone), mitochondrial (Plasmodium falciparum (isolate 3D7)) (Q08210 whole entry, looked up): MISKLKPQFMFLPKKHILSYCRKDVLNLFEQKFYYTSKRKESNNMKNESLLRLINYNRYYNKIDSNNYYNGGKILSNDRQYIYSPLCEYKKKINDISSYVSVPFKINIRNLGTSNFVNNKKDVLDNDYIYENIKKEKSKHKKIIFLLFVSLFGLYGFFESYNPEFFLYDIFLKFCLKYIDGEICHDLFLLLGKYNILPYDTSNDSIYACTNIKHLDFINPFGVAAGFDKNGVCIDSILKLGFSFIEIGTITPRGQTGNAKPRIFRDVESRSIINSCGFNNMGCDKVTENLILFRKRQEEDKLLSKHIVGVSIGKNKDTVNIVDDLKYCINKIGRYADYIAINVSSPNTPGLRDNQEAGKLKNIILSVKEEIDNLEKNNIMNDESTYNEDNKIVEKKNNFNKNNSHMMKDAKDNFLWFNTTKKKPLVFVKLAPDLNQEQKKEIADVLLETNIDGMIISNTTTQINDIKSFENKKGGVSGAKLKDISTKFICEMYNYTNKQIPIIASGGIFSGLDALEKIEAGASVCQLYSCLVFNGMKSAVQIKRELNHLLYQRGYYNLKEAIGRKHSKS

A short description of assay [5]: inhibition of PAO1 biofilm formation – strain PAO1, LB-PBS medium, absorbance 600 nm, primary screen (AID 1176). Note: test concentration not given here. Conditions: P. aeruginosa PAO1 growth/biofilm, A600, 12 h; higher = more signal.
Assay [6] in a line: growth modulation of vineyard yeast isolate – strain RM11-1a, OD600, basal, 24 h, primary screen (AID 1177).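 Note: cultures grown under basal conditions with no added stressor; test concentration not given here.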 Conditions: S. cerevisiae RM11-1a growth, OD600, 24 h; higher = more signal, called active from +8 up or from −8 down.
Assay [7] in a line: growth of efflux-deficient E. coli DRC39 – strain DRC39, OD650, 24 h, E. coli filamentation inducers, primary screen (AID 1178).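 Note: growth measured as culture turbidity by optical density at 650 nm; test concentration not given here.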 The note with it: E. coli DRC39 acrAB, higher = more signal, called active from +8 up or from −8 down.
Assay [8] in a line: growth of efflux-deficient E. coli DRC39 – strain DRC39, OD650, 48 h, E. coli filamentation inducers, primary screen (AID 1179).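 Note: screen aims at cell division blockers that make cells filament.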 Conditions: E. coli DRC39 delta-acrAB growth, higher = more signal, called active from +8 up or from −8 down.
Assay [9] in a line: viability profiling in RPMI8226 myeloma cells – cell-based, resazurin fluorescence, basal, 24 h, PK04 Diversity Set, profiling panel (AID 1180).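 Note: RPMI8826 multiple myeloma cell line at 5000 cells per well; test concentration not given here.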 The note with it: higher = more signal.
Assay [10] deals with E3 ubiquitin-protein ligase XIAP (Homo sapiens) (UniProt P98170). Kind of assay: small molecules binding XIAP protein – biophysical, small-molecule microarray, fluorescence 635 nm, primary screen (AID 1181).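 Note: score merges 667 nm emission and signal to noise over triplicate slides.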 The note with it: higher = more signal.
Chain of E3 ubiquitin-protein ligase XIAP (Homo sapiens) (P98170 whole entry, looked up): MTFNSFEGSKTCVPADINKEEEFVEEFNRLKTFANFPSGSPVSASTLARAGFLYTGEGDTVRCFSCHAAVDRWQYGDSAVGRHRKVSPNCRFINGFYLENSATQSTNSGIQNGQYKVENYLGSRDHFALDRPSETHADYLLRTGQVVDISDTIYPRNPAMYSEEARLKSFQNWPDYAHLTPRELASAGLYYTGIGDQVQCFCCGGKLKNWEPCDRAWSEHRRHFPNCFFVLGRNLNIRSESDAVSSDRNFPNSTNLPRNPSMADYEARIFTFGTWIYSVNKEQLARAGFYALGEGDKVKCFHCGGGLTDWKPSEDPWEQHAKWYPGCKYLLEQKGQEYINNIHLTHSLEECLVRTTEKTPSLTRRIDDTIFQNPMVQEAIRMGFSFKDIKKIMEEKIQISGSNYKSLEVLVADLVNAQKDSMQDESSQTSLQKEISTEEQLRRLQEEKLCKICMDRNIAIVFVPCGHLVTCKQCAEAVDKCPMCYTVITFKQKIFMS

Activity calls are given as the source filed them. Unless noted, the rule behind the calls is not given here.

As to `COC(=O)[C@@]1(Cc2ccc(F)cc2)[C@H]2c3cc(C(=O)N(C)C)n(CCF)c3C[C@H]2CN1C(=O)c1ccccc1`, the z-score was 0.0085 in assay [1]; 0.0276 (inactive) in assay [2]; -0.182 (inactive) in [3]; 0.7 (inactive) in [5]; -0.5 (inactive) in assay [6]; 0.783 (inactive) in assay [7]. The z-score in assay [8] was 0.459 (inactive); in assay [9], 0.034. The figures for the composite z-score in assay [4] and in [10] were -0.54 (inactive) and 0.179, respectively.
With `COCCOC(=O)N1C(=O)[C@@]2(c3cc(C#CC4=CCCCC4)ccc31)[C@H](C(=O)N1CCCCCCC1)[C@H]1C(=O)O[C@H](c3ccccc3)[C@H](c3ccccc3)N1[C@@H]2c1ccccc1OCCO`, the z-score in [1] is 1.84; in assay [2] it was 0.615 (inactive); in [3] it was 0.209 (inactive); in assay [5], 0.526 (inactive); in [6], 0.511 (inactive); in [7] it was -0.294 (inactive). Besides, the z-score is -1.14 (inactive) in [8] and 0.185 in assay [9]. Besides, the composite z-score was -0.434 (inactive) in assay [4] and -0.0244 in [10].
Turning to `COC(=O)C[C@H]1O[C@]2(C(=O)N(C)c3ccccc32)[C@@H](C)[C@@H]1[Si](C)(C)c1ccccc1`, the z-score in assay [1] is 1.45; in assay [2], -2.07 (inactive); in assay [3], 0.317 (inactive); in assay [5], -1.24 (inactive); in [6], -0.136 (inactive); in assay [7] it was 0.709 (inactive). Besides, the results for the z-score in [8] and in assay [9] were -0.106 (inactive) and 1.22, respectively. The figures for the composite z-score in assay [4] and in assay [10] were -0.343 (inactive) and 0.135, respectively.
Consider `C=CCC(OC(C)=O)[C@@H]1[C@@H](N(Cc2ccc(-c3ccccc3)cc2)C(=O)Cc2ccc(OC)cc2)c2cc(OCCCO)ccc2N1C(=O)Cc1ccc(OC)cc1` (stereo not given in full), for which the z-score in assay [1] was -0.626; in assay [2] it was 0.118 (inactive); in assay [3], -0.622 (inactive); in assay [5] it was 0.186 (inactive); in assay [6], -0.565 (inactive); in assay [7] it was -0.105 (inactive). Further, the z-score in assay [8] was -0.403 (inactive); in assay [9], -0.357. Also, the results for the composite z-score in assay [4] and in [10] were -0.0632 (inactive) and -0.185, respectively.
On to `CCCCN1CC=CC23O[C@@H]4/C=C\CCCOC(=O)C4[C@H]2C(=O)N(CCCCCCO)[C@@H]3C1=O` (stereo not given in full), for which the z-score in [1] is 0.646; in [2], -0.556 (inactive); in [3], 1.21 (inactive); in assay [5], 0.454 (inactive); in assay [6], -0.874 (inactive); in [7], 0.564 (inactive). The values for the z-score in assay [8] and in [9] were 0.924 (inactive) and 0.983, respectively. For the same compound, the composite z-score in [4] is -1.97 (inactive); in assay [10] it was -0.159.
Turning to `OCCCc1cc[n+](Cc2cc3c(cc2Br)OCO3)cc1`, the z-score in assay [1] was -0.0125; in assay [2] it was -0.486 (inactive); in assay [3], 0.463 (inactive); in [5], -0.653 (inactive); in [6] it was -0.126 (inactive); in assay [7], 0.311 (inactive). The figures for the z-score in [8] and in assay [9] were -0.0111 (inactive) and 0.275, respectively. For the same compound, the values for the composite z-score in assay [4] and in assay [10] were -0.22 (inactive) and -0.0931, respectively.
Turning to `COC(=O)[C@H](Cc1ccccc1)N1CC(C)(OC)O[C@@H](Cc2ccccc2)[C@H]1/C=C/C1CC1` (stereo not given in full), the z-score in assay [1] was 0.0905; in assay [2], -0.968 (inactive); in [3], -0.32 (inactive); in assay [5], -0.532 (inactive); in [6] it was 0.815 (inactive); in assay [7] it was -0.311 (inactive). Moreover, the z-score is 0.215 (inactive) in assay [8] and -0.249 in assay [9]. Further, the composite z-score in assay [4] is 0.512 (inactive); in assay [10] it was 0.0583.
Regarding `COc1ccc(-c2cc3c(c(CCc4ccccc4)n2)[Si](C(C)C)(C(C)C)O[C@H]3c2ccccc2)cn1`, the z-score in assay [1] is -0.166; in [2] it was 0.871 (inactive); in [3] it was 0.694 (inactive); in assay [5], 0.726 (inactive); in [6] it was 0.868 (inactive); in [7] it was -1.19 (inactive). Moreover, the values for the z-score in [8] and in [9] were -0.893 (inactive) and -0.555, respectively. For the same compound, the composite z-score is -0.575 (inactive) in assay [4] and -0.12 in assay [10].
Consider `CN(C)CCCCNC(=O)[C@H]1C[C@H]2C(=O)N[C@@H](CCCCN(C)C)C(=O)N2[C@H]1c1ccc(O)cc1`, for which the z-score in assay [1] is 0.828; in [2] it was -1.95 (inactive); in [3], 0.419 (inactive); in assay [5] it was 0.655 (inactive); in [6], -1.52 (inactive); in assay [7] it was 1.12 (inactive). Further, the z-score in assay [8] was 1.67 (inactive); in [9] it was 1.82. Also, the composite z-score in [4] is 0.245 (inactive); in assay [10], -0.127.
Regarding `CC(C)N1C(=O)[C@@]2(Cc3ccccc31)c1ccccc1C(=O)N(Cc1ccccc1C(F)(F)F)[C@H]2c1ccc(CO)cc1`, the z-score in assay [1] was 0.0887; in [2], 0.407 (inactive); in [3], 0.0922 (inactive); in assay [5], 0.146 (inactive); in [6], -0.107 (inactive); in assay [7], -0.0949 (inactive). Moreover, the z-score is -0.818 (inactive) in assay [8] and 0.566 in assay [9]. Moreover, the figures for the composite z-score in assay [4] and in assay [10] were -18 (active) and 0.0377, respectively.

Source of the values: PubChem BioAssay.
